A selection: hits, their analogues and other compounds. The true share with any hit is near 6.4%.
KinaseGlo FLuc: blocks Kinase-Glo luciferase, a counter-screen artifact. Potency, µM (series often up to 38.3 µM), for the others: at the top dose activity change, negative = inhibition, actives largely listed as inhibitors. AID 1379. hit rate 0.28% among 200,000. Kinase-Glo luciferase, ATP luminescence, 8 min; note: nearly all actives have a fitted effect of over 60% in size
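Light output from Kinase-Glo luciferase with luciferin and 10 uM ATP in 50 mM imidazole pH 7.2, KCl, MgCl2, Tween 20, BSA; compound pin-delivered, 8-min ambient incubation, then luminescence read.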
RORg inh: blocks mouse ROR gamma transcriptional activity | P51450 | Drosophila S2 Gal4-RORgamma UAS-luciferase reporter, 20 h | Potency, µM (titrated, usually from 53.6 µM), for inactives: at the top dose activity change, negative = inhibition, most hits filed as inhibitors | hit rate 5.4% among 310,000 | AID 2551; note: nearly all actives have a fitted effect of over 60% in size
Target sequence (P51450 whole entry, looked up, the tested form may be a part): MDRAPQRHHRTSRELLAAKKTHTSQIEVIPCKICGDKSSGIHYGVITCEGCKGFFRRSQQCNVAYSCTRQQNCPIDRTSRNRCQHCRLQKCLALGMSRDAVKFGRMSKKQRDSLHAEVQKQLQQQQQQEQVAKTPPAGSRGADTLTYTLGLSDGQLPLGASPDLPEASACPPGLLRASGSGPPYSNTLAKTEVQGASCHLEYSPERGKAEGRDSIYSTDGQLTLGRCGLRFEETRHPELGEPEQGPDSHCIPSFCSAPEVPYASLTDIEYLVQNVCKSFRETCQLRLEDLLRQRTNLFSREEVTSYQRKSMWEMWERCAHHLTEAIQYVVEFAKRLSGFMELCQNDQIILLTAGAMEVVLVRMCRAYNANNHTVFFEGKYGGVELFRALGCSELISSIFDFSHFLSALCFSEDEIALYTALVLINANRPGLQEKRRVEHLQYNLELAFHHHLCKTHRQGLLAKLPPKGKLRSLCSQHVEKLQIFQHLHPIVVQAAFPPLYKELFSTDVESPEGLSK
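Luminescence from a UAS-regulated Photinus luciferase reporter in stably transfected Drosophila Schneider cells is measured; decreased signal marks ROR gamma inhibition. Fusion expression is induced by 700 uM copper sulfate for 20 hr.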
Gal4-VP16 FLuc: Gal4-VP16 reporter inhibition counter-screen; Drosophila S2 Gal4-VP16 UAS-luciferase, luminescence, 20 h; hit rate 3.5% among 310,000; AID 2546; Potency, µM (highest dose often 53.6 µM), inactives show top-dose activity, negative = inhibition, hits mostly inhibitors;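 note: Gal4-VP16 expression switched on by copper sulfate through the metallothionein promoter; nearly all actives have a fitted effect of over 50% in size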
The depositor's hits bear a star; ? = inconclusive; nt = no result given; ! = not active in a repeat; [ ] = dose if it differs, or a comment. Calls come from the whole dose curve; as a rule, active = well fitted curve in the direction sought with a large enough effect; inconclusive = small, poorly fitted or top-dose-only effect, or another doubt; inactive = no such curve, though single readings can be large; an effect the other way counts as inactive or inconclusive. % is set by controls: 0 for no effect and ±100 for the full control effect; potency is the fitted concentration of half-maximal effect.

SMILES	KinaseGlo FLuc	RORg inh	Gal4-VP16 FLuc
CC(C)(C)NC(=S)Nc1ccc(Br)cc1	-1%	2µM*	-84%
N#CCCn1c(=O)c(-c2cc(F)cc(F)c2)nc2cnc(N3CCOCC3)nc21	nt	6%	-2%
Cc1ccccc1C(=O)NC1CCN(C(=O)NC2CCCCC2)CC1	nt	-8%	-3%
COc1ccc(C(=O)NC(=S)N(C)C2CCCCC2)cc1Br	nt	0.71µM*	0.71µM*
O=C(c1ccccc1)c1nc[nH]c1C(=O)Nc1ccccn1	-1%	13µM*	18µM*
O=C(Nc1nnc(-c2ccc3c(c2)OCCO3)o1)C1CCCCC1	1%	17%	?
N#CCCN(CC#Cc1ccccc1)OCc1ccccc1	nt	1%[10 µM]	-16%[10 µM]
N#C/C(=C\c1cccc([N+](=O)[O-])c1)C(=O)NCc1ccc(Cl)cc1	0%	?	18µM*
CC(C)(C)NC(=O)CN(Cc1ccc2c(c1)OCO2)C(=O)CNC(=O)c1cccs1	3%	18%	-1%
COc1ccc(-c2nc3c4ccccc4ccn3c2CN2CCCCC2)cc1OC	nt	?	5%
CC(=O)NN1C(=O)/C(=C\c2ccccc2)SC1=S	-6%	-12%	?
O=C(Nc1ccc(Br)cc1Br)C1CC(=O)N(Cc2ccccc2)C1 (stereo not given)	nt	22%	19%
O=C(Nc1nccs1)c1ccc(-c2ccc(Cl)cc2)o1	-7%	4µM*	?
CC(C)(C)c1ccc(C(=O)O)c(C(=O)c2ccc(C(=O)O)cc2)c1	nt	-9%	-9%
O=c1c(Cl)c(N2CCOCC2)cnn1-c1nc2ccccc2[nH]1	-14%	?	?
COc1ccc(-c2ncnc(C(F)(F)F)c2-c2csc(C)n2)c(O)c1	nt	2%	-6%
O=C(N/N=C/c1ccccn1)c1ccco1	-4%	-18%	-9%
CCCCc1cc2c(cn1)=C(OC(=O)c1cccs1)C(C)(OC(=O)CC)C(=O)C=2 (stereo not given)	-8%[7.66 µM]	nt	nt
S=C(NCc1ccccn1)Nc1ccc(Cl)c(Cl)c1	-1%	2.5µM*	5µM*
CC(=O)NS(=O)(=O)c1ccc(NC(=O)c2ccc3c(c2)OCO3)cc1	nt	20µM*	0%
COCCN(CCOC)c1nc(C)nc2c1nc(-c1ccccc1)n2CCCN(C)C	-2%	-28%	4%
Cc1ccc(Nc2nc3ccccc3o2)cc1F	-15%	?	15%
O=C(N/N=C/c1ccc(-c2ccccc2[N+](=O)[O-])o1)[C@H]1C[C@@H]1c1ccccc1	-1%	?	11µM*
CC(C)NC(=S)NN=C1CCC(c2ccccc2)CC1 (stereo not given)	3%	5.6µM*	11µM*
CC1CCCN(C(=O)C2CC(=O)N(c3ccc(Cl)cc3)C2)C1 (stereo not given)	nt	-15%	-21%
SMILES	KinaseGlo FLuc	RORg inh	Gal4-VP16 FLuc
O=C(Oc1ccc(OC(=O)C2CCC2)cc1)C1CCC1	5%	11µM*	22µM*
C=CCN1C(=O)C2(OCCO2)c2cc(C)ccc21	nt	13%	-7%
C[C@H](NC(N)=O)C(=O)N1CCN(S(=O)(=O)c2ccc3ccccc3c2)CC1	nt	-33%	-1%
O=C(Nc1nc2c(F)cccc2s1)c1ccco1	nt	?	-3%
O=C(Oc1cccc(C(=S)N2CCOCC2)c1)c1cc([N+](=O)[O-])cc([N+](=O)[O-])c1	-1%	-10%	-1%
Cc1ccccc1-c1nc(CN(Cc2c(C)nn(C)c2C)C2CC2)c(C)o1	2%	5.6µM*	13µM*
O=C(CNc1ccccc1)NNC1=NCCC1	-2%	?	?
Fc1ccc(N=Cc2ccc[nH]2)cc1	nt	-28%	-3%
Cc1ccc(N2CC(C(=O)Nc3ccc(N4CCOCC4)cc3)CC2=O)cc1C (stereo not given)	nt	-14%	-14%
CCc1cc(C(=O)NNC(=S)NC2CCCCC2)cs1	nt	2.2µM*	10µM*
CCOC(=O)c1sc(NC(=O)CSc2nc3ccccc3o2)c(C(=O)OCC)c1C	3%	3.2µM*	2µM*
CCN(CC)c1ccc(CNc2nc3ccccc3n2C)cc1	nt	-1%	-2%
C=C(C(=O)c1ccccc1)C(C)C(=C)C(=O)c1ccccc1	1%	13µM*	11µM*
CCOc1ccc(NC(=O)CCCN2C(=S)NC(C)(C)CC2C)cc1 (stereo not given)	-2%	?	?
NNC(=O)c1cccc(COc2ccc(Br)cc2)c1	-1%	?	-97%
O=C(COc1ccccc1[N+](=O)[O-])N/N=C/c1ccc(O)c([N+](=O)[O-])c1	0%	41%	-13%
CCC(O)(CC)C(=O)N=Nc1c(O)[nH]c2ccccc12	5%	-5%	-12%
CCSCc1nnc(SCC(=O)Nc2nccs2)n1CC	2%	-27%	1%
S=C(NC1CCCCC1)NC1CCCCC1	nt	2.8µM*	?
CC(C)(C)Nc1oc(-c2ccccc2)nc1-c1cccc2ccccc12	1%	-11%	-4%
COc1ccc(NS(=O)(=O)c2ccc(NC(=O)c3ccc(N(C)S(C)(=O)=O)cc3)cc2)c(OC)c1	2%	?	11µM*
O=C(O)c1c[nH]c2cc(OCc3ccccc3)ccc2c1=O	-8%[7.66 µM]	nt	nt
Cc1cc(OCC(=O)N2CCOCC2)ccc1NC(=O)c1ccccc1C	nt	10µM*	?
Cc1cc(SCC(=O)c2ccccc2)nc(C)n1	-14%	-15%	-10%
COc1ccccc1/C=C/C(=O)NCCC1=CCCCC1	-1%	6%	-6%[10 µM]
SMILES	KinaseGlo FLuc	RORg inh	Gal4-VP16 FLuc
Cc1ccc(S(=O)(=O)NCCC2(C(C)C)CCOC(C)(C)C2)cc1 (stereo not given)	19%	1%	-1%
Cc1ccc(N2C(=O)CC(Sc3ccccc3C(=O)O)C2=O)cc1 (stereo not given)	7%	-16%[10 µM]	?
COc1ccccc1CNC(=O)CCc1nc2ccccc2c(=O)[nH]1	0%	4%	13%
CC(C)CC(=O)NC(=S)N(Cc1ccccc1)Cc1ccccc1	0%	3.2µM*	6.3µM*
O=C(Nc1cccc(F)c1)Nc1ccccn1	-1%	?	29%
CCCn1c(N/N=C\C=C\c2ccccc2)nc2c1c(=O)[nH]c(=O)n2C	4%	31%	-21%
Cc1ccccc1NC(=S)N1CCN(c2ccccc2C)CC1	nt	2.8µM*	5.6µM*
COC(=O)c1[nH]c(C)c(/C(O)=C2\C(=O)C(=O)N(CCN3CCOCC3)C2c2ccco2)c1C (stereo not given)	nt	23%	1%
CCC(CC)C(=O)N1CC(=O)Nc2ccc(F)cc2C1c1ccccc1 (stereo not given)	nt	11%	-1%
CC(=O)Nc1ccc(Nc2cc(C)nc3c(-c4ccc(Cl)cc4)cnn23)cc1	2%	?	?
O=c1cc(-c2ccccc2O)oc2ccc3ccccc3c12	?	6.3µM*	7.1µM*
COc1cc(/C=N/N(c2ccccc2)c2ccccc2)ccc1O	nt	1%	?
Clc1cccc(Nc2nc(N3CCOCC3)nc(N3CCOCC3)n2)c1	nt	0%	0%
